LMP1 NFkB inh: reduces LMP1-driven NF-kappaB luciferase signal. LMP1-induced NF-kappaB luciferase reporter cells, luminescence. hit rate 0.69% among 350,000. inhibition, % at 12.5 µM; in the data active = inhibition above about 41%;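 also: 0% = neutral control wells and 100% = reference inhibitor control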
EWS-Fli inh: EWS/Fli transcriptional activity inhibition; inhibition, % at 12.6 µM; hit rate 0.67% among 350,000; AID 651661; A673 NR0B1-luciferase reporter, viability-normalised;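 active = mean inhibition of at least 50% after viability correction, with every replicate also passing that limit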;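 also: firefly luciferase signal divided by Alamar Blue viability fluorescence both relative to DMSO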
TROY NFkB inh: blocks TROY-dependent signaling in reporter cells | hit rate 0.98% among 360,000 | AID 1347056 | Q293 LMP1-TROYcd NF-kB luciferase reporter, 4 h | inhibition, % at 10 µM;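 active = compounds whose plate-normalised and pattern-corrected inhibition of the luciferase reporter signal at the single screening dose is 50% or more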
PAX8 reporter: lowers PAX8-driven luciferase in RMG-I cells; RMG-I TPO-luciferase reporter, SteadyGlo, 24 h; inhibition, % at 12.6 µM; hit rate 1.2% among 360,000; AID 652154;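 active = mean replicate inhibition at least 60% with every replicate also reaching 60%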;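 also: luciferase light reporting Pax8 driven TPO promoter activity; plate controls were median of neutral control wells for no effect and mitoxantrone controls for full effect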
TWEAK-Fn14 inh: inhibitors of TWEAK-Fn14 interaction signaling. hit rate 2% among 360,000. inhibition, % at 10 µM. TWEAK-stimulated Fn14 reporter cells, luciferase luminescence, 8 h; in the data active = inhibition above about 50%
LGR2 antag: blocks bursicon-induced cAMP signaling via Drosophila LGR2 | hit rate 0.35% among 380,000 | inhibition, % at 9.99 µM | HEK293 LGR2, CRE-luciferase, bursicon-stimulated, 4 h;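 active = drop in luminescence signal, shown as inhibition above about 50% in the replicate tests, limit read from the data, passing the limit was not always enough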;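 also: agonist challenge used bursicon conditioned medium at about half maximal strength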
An asterisk follows results filed as active. Only some compounds are listed: those with a hit (about 3.1% of all), similar ones and a draw of the others.

For CC(C)NC(=O)N(C)C[C@H]1Oc2ccc(NC(=O)NC3CCCCC3)cc2CC(=O)N([C@H](C)CO)C[C@H]1C the results were EWS-Fli inh 3.0 and LGR2 antag -18.1.
For CO[C@@H]1CN(C)C(=O)c2ccc(NS(C)(=O)=O)cc2OC[C@H](C)N(CC2CC2)C[C@@H]1C the results were EWS-Fli inh -2.3, PAX8 reporter -10.7 and LGR2 antag -6.7.
Screening O=C(CSCC(=O)N1CCCCC1)Nc1nc(-c2ccc(Cl)s2)cs1 returned LMP1 NFkB inh 0.7, EWS-Fli inh -34.3, TROY NFkB inh 45.0, PAX8 reporter -24.7, TWEAK-Fn14 inh 68.5* and LGR2 antag -5.0.
For CNC(=S)Nc1ccc(-c2nc3ccc(C)cc3s2)cc1 the results were LMP1 NFkB inh -10.4, EWS-Fli inh -7.5, TROY NFkB inh 13.3, PAX8 reporter -73.5, TWEAK-Fn14 inh 49.0 and LGR2 antag 53.5*.
Screening COc1ccc2c3c([nH]c2c1)[C@@H](CO)N(C)CC31CCN(C(=O)NC(C)C)CC1 returned EWS-Fli inh -2.2 and LGR2 antag 11.6.
COc1ccc(CNC(=O)c2noc3c2CCCCC3)cc1 was read as LMP1 NFkB inh -3.8, TROY NFkB inh -45.3, TWEAK-Fn14 inh -29.2 and LGR2 antag -26.0.
Cc1cccc2nc(CSc3nc4[nH]ncc4c(=O)n3-c3ccccc3Cl)cc(=O)n12 was read as LMP1 NFkB inh 0.9, EWS-Fli inh 7.0, TROY NFkB inh 9.9, PAX8 reporter 21.8, TWEAK-Fn14 inh 11.6 and LGR2 antag -13.1.
For Cc1n(CC(O)COC2CCCCC2)c2ccccc2[n+]1C (stereo unspecified) the results were LMP1 NFkB inh -0.4 and TWEAK-Fn14 inh 75.8*.
Screening O=C(c1ccc(Cl)cc1)N1CCN(CCOc2ccccc2)CC1 returned LMP1 NFkB inh 47.1*, EWS-Fli inh 6.8, TROY NFkB inh 12.1, PAX8 reporter 10.4, TWEAK-Fn14 inh 9.7 and LGR2 antag -2.0.
`Cc1ccc(S(=O)(=O)Nc2ccc3c(c2)CC(=O)N([C@@H](C)CO)C[C@H](C)[C@@H](CN(C)Cc2ccc(Oc4ccccc4)cc2)O3)cc1` gave EWS-Fli inh 6.9, PAX8 reporter 79.6* and LGR2 antag 12.0.
Screening O=C(NNc1nc2ccccc2s1)c1ccc(F)cc1 returned LMP1 NFkB inh 2.1, EWS-Fli inh -9.3, TROY NFkB inh 76.0*, PAX8 reporter 47.9, TWEAK-Fn14 inh 19.3 and LGR2 antag -10.8.
For N/C(=N\S(=O)(=O)c1cc(C(F)(F)F)cc(C(F)(F)F)c1)c1ccc(Cl)cc1 the results were LMP1 NFkB inh 8.3, EWS-Fli inh 33.1, TROY NFkB inh 59.5*, PAX8 reporter 25.3, TWEAK-Fn14 inh 17.4 and LGR2 antag 43.2.
O=C(Nc1cccc2ccccc12)ON=C1CCCCC1 was read as EWS-Fli inh 9.0, TROY NFkB inh 76.0*, PAX8 reporter 23.1, TWEAK-Fn14 inh 80.7* and LGR2 antag 3.7.
`Cc1ccc(S(=O)(=O)Nc2ccc(Cl)cc2)cc1NC(=O)Cn1cnc2c1c(=O)n(C)c(=O)n2C` gave LMP1 NFkB inh -3.0, TROY NFkB inh 42.9, PAX8 reporter 10.9, TWEAK-Fn14 inh 88.9* and LGR2 antag -6.5.
O=C(COC(=O)CC(c1ccccc1)c1ccccc1)NCc1ccc(Cl)cc1 was read as LMP1 NFkB inh 1.8, EWS-Fli inh -2.1, TROY NFkB inh 25.7, PAX8 reporter 23.6 and TWEAK-Fn14 inh 62.1*.
Screening COCCCN=Cc1c(-c2ccccc2)[nH]n(-c2nc3ccccc3s2)c1=O returned LMP1 NFkB inh -30.8, EWS-Fli inh -13.1, TROY NFkB inh -29.7, PAX8 reporter -33.7, TWEAK-Fn14 inh -9.4 and LGR2 antag -13.5.
Screening CC(=O)c1c(C(C)=O)c(C)n(-c2cccc([N+](=O)[O-])c2)c1C returned LMP1 NFkB inh -0.5, TROY NFkB inh -17.9, PAX8 reporter 3.0, TWEAK-Fn14 inh 2.8 and LGR2 antag 10.5.
O=C(Nc1cccc(-c2nc3cccnc3s2)c1)c1ccco1 was read as LMP1 NFkB inh -3.7, EWS-Fli inh -32.3, TROY NFkB inh -19.8, TWEAK-Fn14 inh -13.1 and LGR2 antag -16.8.
Screening Cc1ccc(S(=O)(=O)N(C)C[C@@H]2OCCCC[C@H](C)Oc3ccc(NS(C)(=O)=O)cc3C(=O)N([C@H](C)CO)C[C@@H]2C)cc1 returned EWS-Fli inh 3.3, PAX8 reporter 7.8 and LGR2 antag 3.2.
Screening CC(=C\C(=O)O)/C(=C/c1ccc(C)o1)C(=O)O returned LMP1 NFkB inh -3.2, EWS-Fli inh 3.8, TROY NFkB inh 19.6, PAX8 reporter 76.0*, TWEAK-Fn14 inh 8.5 and LGR2 antag -22.6.
For COc1ccc(COc2cc(-c3cccc(OC)c3)nc3ccc(NC(=O)c4ccc(N(C)C)cc4)cc23)cc1 the results were LMP1 NFkB inh -4.8, TROY NFkB inh -1.2 and TWEAK-Fn14 inh -40.7.
For C/C(=N\Nc1nc2ccccc2s1)c1ccc(Br)s1 the results were LMP1 NFkB inh -12.7, EWS-Fli inh -3.5, TROY NFkB inh 31.2, PAX8 reporter 26.5, TWEAK-Fn14 inh 51.3* and LGR2 antag -13.2.
Screening O=C(Nc1ccc(F)cc1)N[C@H]1CC[C@H](CCNC(=O)c2ccccc2F)O[C@@H]1CO returned EWS-Fli inh -7.4 and LGR2 antag 22.0.
`Cn1c2ccccc2c(=O)c2ccc(C#Cc3ccc(N)cc3)cc21` gave LMP1 NFkB inh 1.6, EWS-Fli inh -52.6, TROY NFkB inh 50.2*, PAX8 reporter -41.1 and TWEAK-Fn14 inh 15.7.
O=C(C[C@H]1CC[C@@H](NC(=O)Nc2ccccc2F)[C@@H](CO)O1)NCc1ccc(F)cc1 was read as EWS-Fli inh -13.8 and LGR2 antag -10.9.
COc1ccc(N2CC(C(=O)NCc3cccnc3)CC2=O)cc1 (stereo unspecified) was read as LMP1 NFkB inh -6.8 and TWEAK-Fn14 inh 75.4*.
For COCC(=O)N1CC2(C1)[C@H](c1ccccc1)[C@@H](CO)N2C(=O)c1ccccc1 the results were EWS-Fli inh -5.3 and LGR2 antag -11.4.
Screening O=C(Cc1cc(=O)[nH][nH]1)N/N=C/C=C/c1ccccc1 returned LMP1 NFkB inh -5.6, TROY NFkB inh 2.9, TWEAK-Fn14 inh 61.5* and LGR2 antag 44.8.

Assay outcomes as filed in PubChem BioAssay.
